# The supplement of paper PMC3334620
# In all, about 33,000 sequences were measured (“E-score (-0.5 to 0.5)”: median about -0.01, highest 2% from about 0.26 on). Shown is part of a subset that was picked to be rich in the highest values.
# Biological target: Ste12 (UniProt P13574)
# Assay: PBM E-score (8-mer binding enrichment) (E-score (-0.5 to 0.5)); higher = stronger / more preferred TF binding
# Details: protein concentration: 200 nM; construct: GST-DNA-binding domain
# Protocol: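 Universal 'all 10-mer' protein binding microarrays (Agilent AMADID 015681) probed with GST-tagged S. cerevisiae TFs (full-length or DBD) made by in vitro transcription/translation (PURExpress), about 100-200 nM. Bound TF was detected with fluorescent anti-GST. Each ungapped 8-mer (which stands for itself and its reverse complement) is scored by the PBM enrichment score (E-score), a modified Wilcoxon-Mann-Whitney statistic from -0.5 to +0.5, computed with the Universal PBM Analysis Suite. Scale: above 0.35 generally sequence-specific binding.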
# UniProt P13574, sequence (P13574 whole entry): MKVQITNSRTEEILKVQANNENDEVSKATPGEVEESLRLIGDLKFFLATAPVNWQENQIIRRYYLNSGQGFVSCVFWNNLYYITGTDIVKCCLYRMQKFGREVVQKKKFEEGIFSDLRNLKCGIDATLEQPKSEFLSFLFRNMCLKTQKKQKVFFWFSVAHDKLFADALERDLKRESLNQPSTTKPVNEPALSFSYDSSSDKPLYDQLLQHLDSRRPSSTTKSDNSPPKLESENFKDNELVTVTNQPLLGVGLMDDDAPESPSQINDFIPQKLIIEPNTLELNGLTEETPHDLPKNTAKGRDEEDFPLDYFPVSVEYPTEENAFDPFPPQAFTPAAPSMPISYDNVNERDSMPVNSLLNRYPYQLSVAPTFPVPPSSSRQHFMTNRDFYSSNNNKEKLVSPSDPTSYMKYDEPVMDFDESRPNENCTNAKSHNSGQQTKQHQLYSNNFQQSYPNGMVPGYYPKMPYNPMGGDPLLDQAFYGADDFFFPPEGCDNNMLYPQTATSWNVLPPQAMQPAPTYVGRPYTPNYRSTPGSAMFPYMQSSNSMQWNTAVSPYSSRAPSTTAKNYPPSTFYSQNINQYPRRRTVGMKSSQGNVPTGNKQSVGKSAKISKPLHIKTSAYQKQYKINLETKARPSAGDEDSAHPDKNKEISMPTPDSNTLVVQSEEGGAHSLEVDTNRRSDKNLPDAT
row,Sequence,PBM E-score
1,CCCGCGAG,0.119
2,AACTTATC,0.0734
3,CATGTTTA,0.199
4,ACCATAAT,0.114
5,GCCCTGGA,-0.235
6,AAGTAAAT,0.261
7,CCACTGAC,-0.126
8,GGTTCAAA,0.195
9,CCCTGAAA,0.181
10,CCGTTTTC,0.133
11,AAAGATAG,-0.0536
12,ACTATTAC,0.0443
13,CTTGAAAG,-0.0999
14,TAATATAA,0.287
15,AACGACCA,-0.0479
16,CAGTGTGC,-0.187
17,CGCGTTTC,0.234
18,AACTTTAA,0.279
19,CTAAATAA,0.0819
20,ATTGAAAA,0.352
21,AATAATAG,0.0434
22,ATCAAGCA,0.0192
23,ACGTTTTA,0.295
24,CTCTAGAG,-0.162
25,GGTTAAAA,0.256
26,ACAAATTA,0.263

row,Sequence,PBM E-score
1,ACATTTTG,0.0789
2,CGCTTCGA,-0.0748
3,CTGTTTTA,0.308
4,CACTGAAG,-0.03
5,AGAAAGGA,-0.0699
6,TCATTAAA,0.324
7,CTGGCTAA,-0.0552
8,AGAAAACG,0.0569
9,GATAAACC,0.0557
10,CAATCTCC,-0.00169
11,AATTTCCG,0.211
12,AAGGTTCT,0.0379
13,CGCCCCTC,0.351
14,AAATTGTC,0.268
15,GTTTTATA,0.399
16,AAAAGTTG,0.127
17,ACACATCC,-0.0267
18,GCCGAAAC,0.178
19,CTGATCAG,-0.0327
20,ATCCGATA,0.063
21,CCTAGACG,-0.134
22,AAACAACC,0.277
23,CGGGGAAA,0.272
24,CAAAATAG,-0.0251
25,CGGCATAA,-0.0029
26,CTTGAAAA,0.157

row,Sequence,PBM E-score
1,AAATTAGA,0.283
2,TTCCAAAA,0.277
3,CCCGCACA,0.023
4,GAATGATC,0.00293
5,ATGTTCTC,-0.124
6,CCTCGCAA,0.18
7,ATGTTACC,0.175
8,CTCAAACC,0.0438
9,CCATCTCA,-0.0464
10,AAACACAA,0.291
11,CCTAGAGC,-0.189
12,ATTTCAGA,0.00371
13,GCCACCCA,-0.106
14,ACTGTTTG,0.188
15,ACGTCTCA,0.274
16,AAACGTGG,0.0452
17,CGGAAGAA,0.0583
18,CTTGAGTA,-0.208
19,ACAAAACG,0.35
20,CGTTTTAA,0.319
21,ATATTAAA,0.29
22,GAACCCAA,-0.0682
23,ACAACATC,-0.0874
24,AAGGATAA,-0.00803
25,TCAGTGCA,0.0371
26,CTTACAAA,0.143

row,Sequence,PBM E-score
1,GTTCGCTA,-0.0318
2,GCGAGCCA,-0.0412
3,GCCCGCCA,-0.0776
4,AAACCCGA,0.336
5,CCCGAAAG,0.00951
6,AGTTTTGA,0.148
7,CCGCATCC,-0.0589
8,ATGTAAAT,0.113
9,CACCTTCC,0.0254
10,ACTATTGG,-0.0275
11,GGTCCTGA,-0.163
12,TGGTGAAA,0.277
13,ACCTATGA,-0.21
14,CCAGAGTA,0.03
15,ACCGCCGC,0.0865
16,CTACCCTC,-0.0776
17,CGTTGAAA,0.185
18,AATTTTCG,0.128
19,CAAATTAA,0.203
20,ATGGTTTG,0.0887
21,GATGATGC,-0.125
22,CCCCGTTA,-0.00038
23,CTCAATCC,0.0296
24,GCTTGATA,0.083
25,CGAAACCA,0.209
26,CTTTTCAA,0.221

row,Sequence,PBM E-score
1,AAAGCAAA,0.148
2,GGTCCAGA,-0.0878
3,AATCTCAT,0.165
4,TAGGCGGA,-0.0248
5,TAAACACA,0.175
6,ACATTTAA,0.32
7,ACCGTGAT,0.0763
8,CCTCTAGA,-0.134
9,ATATTGCA,0.104
10,AAACCGTT,0.00687
11,AAACCCCC,-0.122
12,ATTGTTTC,0.356
13,ATGGGGTA,-0.0735
14,CCCGAAAC,0.303
15,ACAAACAC,0.266
16,CAGACTTC,-0.0901
17,AGGTGATA,0.0763
18,CAAATAAC,0.283
19,CCGGTCTA,-0.191
20,AAATTGAA,0.185
21,TATTGGAA,-0.00217
22,ATTCGAAT,0.268
23,AAAACGCT,0.0239
24,AAGCTGGA,-0.0676
25,AGACAAGC,-0.0877
26,ATAAGCAA,0.148

row,Sequence,PBM E-score
1,AAAACATA,0.208
2,ACGTTGGC,-0.0145
3,TATAACAA,0.215
4,CACATAAG,0.044
5,AACAAAAC,0.236
6,ATTAATCA,0.145
7,ACAGACTG,0.0359
8,CGTTTTGA,0.275
9,CCTTTACA,-0.103
10,GCTGAGCC,-0.0937
11,AATACGCA,0.0688
12,GGGGCTAC,-0.0752
13,ACCAGACG,-0.174
14,TAAGGCAA,0.0326
15,TGTGTGAA,0.284
16,GCCTAAAC,-0.125
17,CCCAGCGG,-0.192
18,GGAGGGAA,-0.0917
19,AAAATAAA,0.286
20,CAAACCTC,-0.105
21,CAAAAAAC,0.298
22,CTAATAAA,0.145
23,CAGGGTTC,-0.0459
24,ACAGTGCC,-0.0356
25,AATTCATG,0.255
26,ATGTTTGG,0.151

row,Sequence,PBM E-score
1,ATATGAAC,0.154
2,TGTTGAAA,0.311
3,CGCCCCCA,-0.079
4,CCAAGGGC,-0.139
5,ATTGAGGG,-0.124
6,GGCGCTCA,-0.066
7,AAATATAC,0.225
8,ACCTTTGA,0.0506
9,GCATCTAC,0.0977
10,AGATACAT,0.00257
11,CGTTTTTA,0.165
12,AAAAACAA,0.251
13,CGTATGAA,0.213
14,AAGAGTTG,-0.149
15,TAATGATA,0.272
16,CGTAAAGA,-0.0705
17,ATTGTTTG,0.184
18,GGGGGGGA,-0.298
19,ATGGAAAC,0.263
20,GCCCGCCC,0.257
